This is an account of results in PubChem BioAssay (NCI).

The panel holds about 83,000 compounds, 20% with a hit somewhere; the sample as a whole holds those more often.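 The endpoint reported here, percent growth, reads 100 for growth as untreated, 0 for no net growth and -100 for all cells dead.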 Unmarked numbers belong to inactive results. Activity calls are given as the source filed them.

For this assay, the system named is SK-MEL-28 melanoma. Briefly: NCI-60 one-dose screen, 48 h (100 = growth as untreated, 0 = no growth, -100 = all killed). As to conditions: 10 µM. The method, then:
Growth inhibition of the SK-MEL-28 human tumor cell line is measured as a screen for anti-cancer activity. Cells are grown in 96 well plates and exposed to the test compound for 48 hours. Compounds are tested at a single concentration, which is 10^-5 M for most compounds. The reported endpoint is percent growth (GI% or GIPRCNT), where numbers from 0 - 100% represent growth inhibition, and numbers from -100% - 0 represent cell death. For example, a value of 40 represents 60% growth inhibition. A value of 0 means no net growth occurred over the course of the experiment. A value of -40 indicates 40% of cells at the beginning of the experiment died by the end of the experiment. A value of -100 means all cells are dead at the end of the experiment.
NCI-60 Human Tumor Cell Lines Screen was performed using the standard one-dose NCI protocol, which is described in more detail at https://dtp.cancer.gov/discovery_development/nci-60/default.htm.
Compounds with GIPRCNT values below 10 were considered active. Activity score was based on GIPRCNT using the following formula: […]
Score is 0 for GIPRCNT values of 100 or above, 50 for GIPRCNT values of 0, and 100 for GIPRCNT values of -100.
`COc1ccc2[nH]cc(-c3nc(N)nnc3-c3cn(C)c4ncc(Br)cc34)c2c1`: the growth is 37.5%. Next, `COc1ccc(C(=O)COc2ccc(NC(=O)Nc3ccc(Cl)c(C(F)(F)F)c3)cc2)cc1`: 40.1%; `COC(=O)CNC(=O)COc1c(OC)c(OC)cc2oc(-c3cccc(C(=O)Nc4ccc(Cl)cc4)c3)cc(=O)c12`: 20.5%. For `COc1ccc(-n2c(SCC(=O)NNS(=O)(=O)c3ccccc3)nc3ccc(Cl)cc3c2=O)cc1` the value was 98.3%; for `C#C[C@]1(O)CC[C@H]2[C@@H]3CC=C4c5sc(Nc6ccc(C(F)(F)F)cn6)nc5CC[C@]4(C)[C@H]3CC[C@@]21C`, -16.5% (active). As for `Cc1ccc(-c2nc(C#N)c(S(=O)(=O)N3CCN(S(C)(=O)=O)CC3)o2)cc1`, the growth is 34.3%. Next, `CC(C)(C)c1cc(/C=C2\S/C(=N/c3ncn[nH]3)NC2=O)cc(C(C)(C)C)c1O`: 21.6%. For `Cc1ccc2c(c1)C(=O)/C(=C/c1ccc([N+](=O)[O-])cc1)S2` the value was 109%; for `Cn1cc(-c2nnc(N)nc2-c2c[nH]c3ccc(F)cc23)c2cc(Br)cnc21`, 52.4%; for `COc1ccc(Cc2nn(CC(=O)N/N=C/c3ccc(Br)cc3)c(=O)c3c(C)noc23)cc1`, 70.2%. Next, `COc1cc(C2CC(c3ccc(Oc4ccc(Cl)cc4)cc3)=NN2c2nc(-c3ccc(Cl)cc3)c(C#N)c(N3CCOCC3)n2)cc(OC)c1OC` (stereo not given): 97.8%.

On to `Cc1ccc2sc3c(c2c1)Oc1nc[nH]c(=O)c1C3c1cccc(F)c1` (stereo not given), for which the growth is 110%. Next, `Cn1cc(-c2nnc(N)nc2-c2c[nH]c3ccccc23)c2cc(Br)cnc21`: 49.2%; `COc1ccc(Cc2nn(CC(=O)N/N=C/c3ccc([N+](=O)[O-])cc3)c(=O)c3c(C)noc23)cc1`: 80.3%. For the molecule `COc1ccc(C2c3sc4ccc(C)cc4c3Oc3nc[nH]c(=O)c32)cc1` (stereo not given), the growth was 80.9%.

As to `O=C1NC2C=CC=CC2/C1=C1/SC(=S)N(C2CC(=O)N(c3ccc(Br)cc3)C2=O)C1=O` (stereo not given), the growth is 101%. Next, `CCn1c(SCC(=O)Nc2ccc(-c3nc4ccccc4[nH]3)cc2)nc2ccccc2c1=O`: -76.7% (active). `CC1[C@H]2[C@H](C[C@H]3[C@@H]4CC=C5c6sc(Nc7cccc(Cl)n7)nc6CC[C@]5(C)[C@H]4CC[C@@]32C)O[C@]12CC[C@@H](C)CO2` (stereo not given in full): the growth is 100%. For the molecule `CCOC(=O)C1=C(N)N(c2ccc(C)cc2)C2=C(C(=O)CC(C)(C)C2)C1c1ccccc1Br` (stereo not given), the growth was 93.7%. Next, `O=C(CSc1nc2ccccc2c(=O)n1-c1ccc(Cl)cc1)Nc1ccc(-c2nc3ccc([N+](=O)[O-])cc3[nH]2)cc1`: 21.1%. As to `COc1cc(-c2nc3ccc(C)cc3[nH]2)ccc1OCc1nnc(-c2ccccc2Br)o1`, the growth is 70.4%.

Consider `Cn1cc(-c2cc3nc(-c4c[nH]c5ccccc45)cc(N)n3n2)c2cc(Cl)ccc21`, for which the growth was -99.4% (active).

Take `COc1ccc(C2OC[C@@]3(C)C4CC[C@]5(C)C(CC=C6C7CC(C)(C)CC[C@]7(C(=O)O)CC[C@]65C)[C@@]4(C)C[C@@H](O)[C@@H]3O2)cc1` (stereo not given in full): the growth was 103%. Next, `Cc1cc(N=C2NC(=O)/C(=C/c3cc(C(C)(C)C)c(O)c(C(C)(C)C)c3)S2)n[nH]1`: 22.9%.

Turning to `COc1cc2oc(-c3cccc(C(=O)Nc4ccc(Cl)cc4)c3)cc(=O)c2c(OCCNC(=O)[C@@H](N)CO)c1OC`, the growth was -74.9% (active). On to `COc1cc2oc(-c3cccc(C(=O)Nc4ccc(Cl)cc4)c3)cc(=O)c2c(OCCN)c1OC`, for which the growth is -88.1% (active). Consider `Nc1nnc(-c2c[nH]c3ncc(Br)cc23)c(-c2c[nH]c3ccc(Br)cc23)n1`, for which the growth was 45.6%.

On to `COc1cc(C2CC(c3ccccc3)=Nc3c(N)nc(N)nc3N2)ccc1Oc1nc(NCCO)nc(N2CCOCC2)n1` (stereo not given), for which the growth was 100%. As for `O=C1S/C(=C\c2ccc([N+](=O)[O-])cc2)C(=O)N1CCN1CCCCC1`, the growth is 109%.

As to `COc1ccc(Cn2cc(C#N)c(N)c2C(C)=O)c(OC)c1`, the growth was 109%.

Take `Cc1ccc2c(c1)C(=O)/C(=C/c1c[nH]c3ccccc13)S2`: the growth was 65.2%. As for `COc1cccc(C(=O)CSc2nc(-c3ccc(OCc4ccccc4)c(OC)c3)c(C#N)c(=O)[nH]2)c1`, the growth was 96.5%. Next, `COc1cccc(O)c1/C=C1\SCc2cc3c(OC)cccc3[o+]c21`: 105%; `COc1ccc(C(=O)COc2ccc(NC(=O)Nc3ccccc3)cc2)cc1`: 102%. Consider `O=C(Nc1ccc(OCc2ccc(Cl)cc2)cc1)Nc1ccc(Cl)c(C(F)(F)F)c1`, for which the growth is 35.6%. Next, `Cc1ccc(COc2ccc(NC(=O)Nc3ccc(Cl)c(C(F)(F)F)c3)cc2)cc1`: 93.6%; `C#CCOc1cc(N(CC)CC)ccc1C(C(=O)NC(C)(C)C)N(C(=O)C1CCc2cc(F)ccc2O1)c1ccc(F)cc1F` (stereo not given): 62.8%. Next, `O=C(CN1CCN(c2ncnc3c2cnn3-c2ccccc2)CC1)Nc1ccc(Br)cc1`: 72%. Regarding `O=C(c1ccc(Cl)cc1)C(c1c[nH]c2ccccc12)c1c[nH]c2ccccc12`, the growth is -92.5% (active). For `C#C[C@]1(O)CC[C@H]2[C@@H]3CC=C4c5sc(Nc6ccc(N(C)C)cc6)nc5CC[C@]4(C)[C@H]3CC[C@@]21C` the value was -21.6% (active).
